Activity calls are given as the source filed them.

This test can be described thus: growth effects on S. cerevisiae YJM789 – YJM789 clinical isolate, OD600, 24 h, basal, primary screen (AID 1089).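 Also: growth of clinical yeast isolate S. cerevisiae YJM 789 seeded 1000 cells per well; test concentration not given here.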 The following applies: higher = more signal, called active from +8 up or from −8 down.
As for `C=CC[C@@H]1C=C[C@H](ON=C(C)CCN2CCCc3nc(C)c(C)cc32)[C@@H](CO)O1`, the z-score was -0.367 (inactive).

Regarding `O=C1CCCC=C1C(O)C1CCCCC1` (stereo unspecified), the z-score was -0.711 (inactive).

As to `CO[C@H]1COC(=O)CC=C[C@H](C)[C@H](OC)COC(=O)[C@@H](C)NC(=O)CC=C[C@@H]1C`, the z-score is -1.77 (inactive).

For `COC(=O)CC=C[C@@H](C)[C@@H](C=NOC[C@@H](C)[C@H](OCc1ccccc1)C(C)C)OC`, the z-score is 0.0783 (inactive).

As to `CC(C)CON=C1C[C@@H](O)[C@@H](O)[C@@H]2[C@@H]3C(=O)N(C(C)(C)C)C(=O)[C@@H]3CC[C@@H]12`, the z-score was 0.118 (inactive).

For `CC1(C)O[C@H]2OC([C@H](O)CON3C(=O)c4ccccc4C3=O)[C@H](O)[C@H]2O1` (stereo partly specified), the z-score is -0.702 (inactive).

`CCOC(=O)CCN1C(=O)[C@H]2[C@H]3[C@H](O)[C@H](O)CC(=NNC(=O)OCC)[C@H]3CC[C@H]2C1=O`: the z-score was 0.654 (inactive).

Consider `CCN(CC)CC(O)CN1CCCCc2nc(C)c(C)cc21` (stereo unspecified), for which the z-score was -1.59 (inactive).

Regarding `CC(C)=NO[C@@H](C)c1cn([C@H](CO)Cc2ccccc2)nn1`, the z-score is -1.93 (inactive).

In the case of `O=C(NN=C1C[C@@H](O)[C@@H](O)[C@@H]2[C@@H]3C(=O)N(Cc4ccccc4)C(=O)[C@@H]3CC[C@H]12)OCc1ccccc1`, the z-score is -0.79 (inactive).

As for `CCOC(=O)CCN1C(=O)[C@H]2[C@H]3[C@H](O)[C@H](O)CC(=NOCC=C(C)CCC=C(C)C)[C@H]3CC[C@H]2C1=O`, the z-score is 0.273 (inactive).

In the case of `CC(=O)OC[C@H]1O[C@@H](ON=C2[C@H]3CCn4c(=O)n(-c5ccccc5)c(=O)n4[C@H]3[C@H](O)[C@@H]3O[C@H]23)[C@H](OC(C)=O)[C@@H](OC(C)=O)[C@@H]1OC(C)=O`, the z-score was -0.436 (inactive).

As for `O=C1CCCC=C1C(O)COCc1ccccc1` (stereo unspecified), the z-score is 0.249 (inactive).

On to `C[C@H]1CC[C@@H](C(=O)O)N[C@@H]1c1cccc(N2CCCC2=O)c1`, for which the z-score is 0.31 (inactive).

Consider `COC(=O)[C@H](C)NC(=O)CCC1CC(OC(=O)NCc2ccc3c(c2)OCO3)CC2(CCCC(COC(=O)NCCCN3CCCC3=O)O2)O1` (stereo partly specified), for which the z-score is 0.395 (inactive).

With `CC(C)(C)N1C(=O)[C@H]2[C@@H]3C(=CC[C@H]2C1=O)C(=O)[C@H]1O[C@H]1[C@H]3O`, the z-score is -2.18 (inactive).

In the case of `CCOC(=O)NN=C1C[C@@H](O)[C@@H](O)[C@@H]2[C@@H]3C(=O)N(C[C@@H]4CCCO4)C(=O)[C@@H]3CC[C@H]12`, the z-score is -1.43 (inactive).

With `CC(C)=CCCC(C)=CCON=C1C[C@@H](O)[C@@H](O)[C@@H]2[C@@H]3C(=O)N(Cc4ccc5c(c4)OCO5)C(=O)[C@@H]3CC[C@H]12`, the z-score was 0.329 (inactive).

As to `CC(=O)OC[C@H]1O[C@H](CC=NOC(C)CN2CCCCc3nc(C)c(C)cc32)C=C[C@@H]1OC(C)=O` (stereo partly specified), the z-score is -0.814 (inactive).

`CCOC(=O)[C@H](Cc1ccccc1)NC(=O)CCC1CC(OC(=O)NCCc2ccc(F)cc2)CC2(CCCC(COC(=O)NCc3cccc(C(F)(F)F)c3)O2)O1` (stereo partly specified): the z-score was 0.563 (inactive).

For the compound `O=C1C=C[C@@H](O)[C@@H]2[C@@H]3C(=O)N(Cc4ccc5c(c4)OCO5)C(=O)[C@@H]3CC[C@@H]12`, the z-score is 0.564 (inactive).

On to `O=C1CCCC=C1C(O)c1ccc([N+](=O)[O-])cc1` (stereo unspecified), for which the z-score was -0.293 (inactive).

Consider `COC(=O)CC=C[C@@H](C)[C@@H](C=NOC(C)CN1CCCCc2nc(C)c(C)cc21)NS(=O)(=O)c1ccc(C)cc1` (stereo partly specified), for which the z-score was -1.12 (inactive).

Take `CC(CCC(=O)OC[C@H]1O[C@H](C#Cc2ccccc2)C=C[C@@H]1Oc1ccc(C)cc1)=NOC(C)CN1CCCc2nc(C)c(C)cc21` (stereo partly specified): the z-score is 2.01 (inactive).

As for `CCN1C(=O)[C@H]2[C@H]3[C@H](O)[C@H](O)CC(=NO[C@H](C)c4cn([C@@H]5COC[C@H]5O)nn4)[C@@H]3CC[C@H]2C1=O`, the z-score was 0.415 (inactive).

Turning to `COc1ccc(-c2cnnc(CCCn3ccnc3-c3ccccc3)n2)cc1`, the z-score is -0.128 (inactive).

The record behind these values is PubChem BioAssay.
